The values below come from article PMC5540273 (PLoS ONE, 2017).

Holding throughout (settings): concentration: 1 μM, replicates: in singlicate; n = 1
The subject of experiment [1] is SGK.
The subject of experiment [2] is SIK2.
Experiment [3] relates to SIK.
For experiment [4], the system named is SLK.
Experiment [5] concerns T1, SNARK.
T1 construct: gene NUAK2

The subject of experiment [6] is SNRK.
The subject of experiment [7] is SRC.
Experiment [8] concerns SRMS.
In experiment [9] the test system is SRPK1.
Experiment [10] has as its system SRPK2.
Experiment [11] deals with SRPK3.
In experiment [12] the test system is STK16.
Experiment [13] has as its system STK33.
The subject of experiment [14] is STK35.
Experiment [15] has as its system STK36.
The subject of experiment [16] is STK39.
Experiment [17] relates to SYK.
For experiment [18], the system named is SgK110.
In experiment [19] the test system is T2, TAK1.
T2 construct: gene MAP3K7

In experiment [20] the test system is TAOK1.

Molecules are shown by their SMILES.
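Note: KINOMEscan kinase panel screen.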

With `NS(=O)(=O)c1cccc(-c2ccc3ncc(N4CCOCC4)nc3c2)c1` [GSK1535721], the “%Inh” value came out at 9% in experiment [1]; 0% in experiment [2]; 0% in experiment [3]; 2% in experiment [4]; 1% in experiment [5]; 0% in [6]. Further, the “%Inh” value in experiment [7] is 0%; in experiment [8] it was 6%; in [9] it was 0%; in experiment [10], 0%; in experiment [11], 0%; in experiment [12], 16%. Further, the “%Inh” value in experiment [13] is given as 0%; in experiment [14], 0%; in experiment [15], 5%; in experiment [16] it was 1%; in experiment [17], 0%; in [18] it was 1%. Besides, the results for the “%Inh” value in experiment [19] and in experiment [20] were 16% and 14%, respectively.

For `COc1ccc(S(=O)(=O)NC2CCN(c3cc(C)nc(Nc4cccc(C#N)c4)n3)CC2)cc1.O=C(O)C(F)(F)F` [GSK1653539], the “%Inh” value came out at 0% in [1]; 0% in experiment [2]; 0% in experiment [3]; 8% in experiment [4]; 0% in [5]; 0% in [6]. Further, the “%Inh” value was 0% in experiment [7]; 0% in experiment [8]; 0% in [9]; 0% in experiment [10]; 0% in experiment [11]; 3% in experiment [12]. The “%Inh” value in [13] was 0%; in experiment [14] it was 0%; in [15], 0%; in experiment [16], 17%; in [17], 0%; in experiment [18], 0%. Further, the “%Inh” value in experiment [19] and in experiment [20] was 0% in each case.

As for `COc1cc2ncn(-c3cc(OCc4sccc4Cl)c(C(N)=O)s3)c2cc1OC` [GSK448459], the “%Inh” value is reported as 0% in experiment [1]; 13% in experiment [2]; 8% in experiment [3]; 99% in [4]; 80% in [5]; 0% in experiment [6]. Moreover, the “%Inh” value is reported as 0% in experiment [7]; 0% in experiment [8]; 88% in [9]; 0% in [10]; 3% in experiment [11]; 21% in experiment [12]. Moreover, the “%Inh” value amounted to 0% in experiment [13]; 0% in experiment [14]; 0% in experiment [15]; 0% in [16]; 23% in experiment [17]; 0% in experiment [18]. For the same compound, the “%Inh” value in [19] and in [20] was 0% in each case.

`Cc1cccc(Cn2ccn3c(=O)cc(N4CCOCC4)nc23)c1` [GSK2297542]: the “%Inh” value in [1] is 0%; in experiment [2], 0%; in [3] it was 3%; in [4] it was 22%; in [5] it was 3%; in experiment [6], 0%. For the same compound, the “%Inh” value in experiment [7] was 24%; in experiment [8], 11%; in [9], 11%; in experiment [10], 0%; in experiment [11], 0%; in experiment [12] it was 61%. Further, the “%Inh” value in [13] stood at 0%; in experiment [14], 0%; in experiment [15], 0%; in [16], 0%; in [17], 22%; in experiment [18], 0%. Moreover, the figures for the “%Inh” value in experiment [19] and in [20] were 13% and 0%, respectively.

In the case of `CC(C)Oc1ccc2c(-c3ccnc(Nc4ccc(N5CCN(C)CC5)cc4)n3)cnn2n1` [GW696155], the “%Inh” value in experiment [1] is recorded as 88%; in [2] it was 83%; in experiment [3], 79%; in [4] it was 10%; in experiment [5], 99.6%; in experiment [6], 23%. Besides, the “%Inh” value in experiment [7] turned out to be 66%; in experiment [8] it was 0%; in experiment [9], 85%; in experiment [10], 54%; in experiment [11], 79%; in [12] it was 98.8%. Further, the “%Inh” value in experiment [13] was found to be 81%; in [14], 45%; in [15], 70%; in [16], 89%; in [17], 10%; in experiment [18], 29%. For the same compound, the “%Inh” value turned out to be 56% in experiment [19] and 76% in experiment [20].

With `c1ccc(-c2cc(-c3c[nH]nc3-c3ccccn3)ccn2)cc1` [GW576604], the “%Inh” value in experiment [1], in experiment [2], in experiment [3], in experiment [4], in experiment [5] and in [6] was 0% in each case. Besides, the “%Inh” value in [7] is on record as 0%; in experiment [8], 0%; in experiment [9] it was 24%; in experiment [10], 9%; in experiment [11] it was 0%; in experiment [12] it was 0%. The “%Inh” value in experiment [13] came out at 8%; in [14] it was 0%; in [15], 0%; in experiment [16], 2%; in experiment [17] it was 6%; in experiment [18], 0%. Further, the “%Inh” value is recorded as 16% in experiment [19] and 0% in experiment [20].

Regarding `Cc1c2ccc(N(C)c3ccnc(Nc4cccc(S(N)(=O)=O)c4)n3)cc2nn1Cc1ccccc1.Cl.Cl` [GW787226], the “%Inh” value in [1] was 0%; in [2], 42%; in [3] it was 72%; in [4], 66%; in experiment [5] it was 0%; in [6], 0%. The “%Inh” value in experiment [7] came to 94.7%; in experiment [8], 67%; in [9], 7%; in experiment [10], 0%; in [11], 2%; in [12], 55%. The “%Inh” value turned out to be 0% in experiment [13]; 0% in experiment [14]; 39% in [15]; 0% in experiment [16]; 60% in experiment [17]; 2% in experiment [18]. Further, the “%Inh” value in experiment [19] came to 4%; in experiment [20], 0%.

`Cc1ccc(C(=O)NCC(N)=O)cc1-n1c(C)cc(OCc2ccc(F)cc2F)c(Br)c1=O`: the “%Inh” value was 0% in experiment [1]; 0% in experiment [2]; 6% in experiment [3]; 24% in [4]; 0% in experiment [5]; 15% in experiment [6]. Besides, the “%Inh” value is 16% in experiment [7]; 0% in experiment [8]; 0% in experiment [9]; 0% in experiment [10]; 21% in experiment [11]; 10% in experiment [12]. The “%Inh” value in experiment [13] is given as 10%; in experiment [14], 10%; in [15] it was 15%; in experiment [16], 0%; in [17], 20%; in experiment [18], 0%. Moreover, the “%Inh” value in [19] and in experiment [20] was 0% throughout.

On to `[2H]C([2H])(c1cccc(C(F)(F)F)c1C)n1ccn2c(=O)nc(N3CCOCC3)cc12` [GSK2336394], for which the “%Inh” value came out at 0% in experiment [1]; 0% in [2]; 0% in [3]; 22% in [4]; 0% in experiment [5]; 0% in [6]. For the same compound, the “%Inh” value in experiment [7] amounted to 0%; in experiment [8], 0%; in [9] it was 37%; in experiment [10], 0%; in [11], 0%; in [12] it was 0%. For the same compound, the “%Inh” value amounted to 0% in experiment [13]; 0% in experiment [14]; 0% in [15]; 1% in experiment [16]; 42% in [17]; 0% in experiment [18]. Moreover, the “%Inh” value in [19] and in [20] was 0% in each case.
